# Records with an inconclusive call do not appear. Where a call stands in place of a potency, no number is given. Active and inactive are the calls of the source. Unless noted, calls come from the whole dose curve; as a rule, active = well fitted curve in the direction sought with a large enough effect; inconclusive = small, poorly fitted or top-dose-only effect, or another doubt; inactive = no such curve, though single readings can be large; an effect the other way counts as inactive or inconclusive.
# Assays:
# [1] = molecular target: Glutaminase kidney isoform, mitochondrial (Homo sapiens) (UniProt O94925); assay: qHTS for Inhibitors of Glutaminase (GLS): LOPAC Validation (AID 624146); note: nearly all actives have a fitted effect of over 60% in size; note: potency is the fitted concentration of half-maximal effect
# In short: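 Read-out is an Amplex red fluorescence increase coupled through glutamate oxidase and HRP, measured before and after 30 min room-temperature incubation. hKGA is in 45 mM KH2PO4 (pH 8.2) with 0.02% Tween-20; glutamine added as 1mM solution.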
# [2] = qHTS of Trypanosoma Brucei Inhibitors: LOPAC Validation (AID 624147)
# In short: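 Enzyme and substrate buffer are dispensed first and compound is pin-transferred. ADP at 130 uM final then starts the reaction, which runs 45 min at room temperature. Detection reagent is added for 10 min before luminescence is imaged.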
# [3] = molecular target: Luciferin 4-monooxygenase (Photinus pyralis) (UniProt P08659); assay: Biochemical firefly luciferase enzyme assay for NPC (AID 624030);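 note: purified P. pyralis luciferase at 10 nM with luciferin and ATP substrate; series mostly up to about 59 µM; nearly all actives have a fitted effect of over 70% in size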
# In short: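 Direct inhibition of firefly luciferase enzyme (10 nM final, 50 mM Tris Acetate) assessed by luminescence within 5 minutes. Percent activity scaled between DMSO and PTC124 positive control, with concentration-effect curves classified by fit quality and response.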
# [4] = S16 Schwann cell viability assay (CellTiter-Glo assay) (AID 624031);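 note: cellular ATP luminescence as a viability measure; series mostly up to about 58 µM; nearly all actives have a fitted effect of over 70% in size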
# In short: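 Luminescent ATP read-out (CellTiter-Glo) after 24 h compound exposure of native S16 rat Schwann cells at 37 °C. Signals were normalized between cell-free wells and DMSO-treated cells, set as 0% activity.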
# [5] = S16 Schwann cell PMP22 intronic element firefly luciferase assay (AID 624032); note: nearly all actives have a fitted effect of over 30% in size; note: potency is the fitted concentration of half-maximal effect
# In short: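 Luciferase reporter of PMP22 intronic-element expression in stably transfected S16 rat Schwann cells, read by ONE-Glo luminescence after 24 h compound exposure at 37 C. Activity scaled between DMSO (0%) and positive-control PTC124; concentration-effect curves quality-classified.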
# [6] = S16 Schwann cell PMP22 intronic element beta-lactamase assay (AID 624044; calls by dose curve; note: nearly all actives have a fitted effect of over 15% in size)
# In short: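 Rat S16 Schwann cells with beta-Lac driven by a PMP22 intronic element, compound-treated 24 h at 37 °C. LiveBLAzer FRET B/G read: 460 nm normalized to potassium clavulanate vs DMSO; 535 nm FRET as viability; concentration-effect curves classified.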
# Sequence of Glutaminase kidney isoform, mitochondrial (Homo sapiens) (O94925 whole entry, looked up, canonical isoform): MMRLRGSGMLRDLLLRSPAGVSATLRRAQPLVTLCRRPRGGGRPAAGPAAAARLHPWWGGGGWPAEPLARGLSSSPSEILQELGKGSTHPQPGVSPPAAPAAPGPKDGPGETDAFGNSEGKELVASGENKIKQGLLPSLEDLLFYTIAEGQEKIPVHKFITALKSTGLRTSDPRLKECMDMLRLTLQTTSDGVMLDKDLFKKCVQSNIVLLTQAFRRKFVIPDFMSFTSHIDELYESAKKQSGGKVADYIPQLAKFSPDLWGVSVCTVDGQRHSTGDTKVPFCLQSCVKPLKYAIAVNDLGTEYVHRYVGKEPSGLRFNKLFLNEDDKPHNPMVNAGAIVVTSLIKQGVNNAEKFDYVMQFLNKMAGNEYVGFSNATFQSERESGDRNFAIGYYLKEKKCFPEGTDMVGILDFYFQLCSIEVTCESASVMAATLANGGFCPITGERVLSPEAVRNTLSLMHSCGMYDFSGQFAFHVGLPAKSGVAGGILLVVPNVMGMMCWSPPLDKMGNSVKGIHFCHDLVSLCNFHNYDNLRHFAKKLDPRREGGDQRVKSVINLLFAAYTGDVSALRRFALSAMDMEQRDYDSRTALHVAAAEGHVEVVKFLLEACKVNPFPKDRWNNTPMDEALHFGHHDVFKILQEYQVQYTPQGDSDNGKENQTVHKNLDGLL
# Sequence of Luciferin 4-monooxygenase (Photinus pyralis) (P08659 whole entry, looked up): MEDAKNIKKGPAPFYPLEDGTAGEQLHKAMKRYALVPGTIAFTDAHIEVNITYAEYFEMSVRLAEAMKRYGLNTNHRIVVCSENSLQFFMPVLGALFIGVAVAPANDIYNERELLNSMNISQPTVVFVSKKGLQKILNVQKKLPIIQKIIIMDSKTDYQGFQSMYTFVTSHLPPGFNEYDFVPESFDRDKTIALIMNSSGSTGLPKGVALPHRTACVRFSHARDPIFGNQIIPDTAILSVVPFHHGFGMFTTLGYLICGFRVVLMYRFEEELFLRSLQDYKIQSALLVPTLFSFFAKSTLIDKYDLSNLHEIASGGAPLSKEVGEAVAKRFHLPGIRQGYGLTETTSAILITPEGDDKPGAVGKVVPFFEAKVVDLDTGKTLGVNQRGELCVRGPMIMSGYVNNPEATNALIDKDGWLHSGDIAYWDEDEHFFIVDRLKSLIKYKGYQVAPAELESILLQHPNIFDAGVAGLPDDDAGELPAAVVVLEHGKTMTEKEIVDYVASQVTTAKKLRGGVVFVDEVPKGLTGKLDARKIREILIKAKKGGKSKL
smiles,measurement,setting,value
COc1ccc(NC(=O)/C=C/c2ccc(Cl)cc2)cc1,Potency,[1],inactive
same,Potency,[2],inactive
CC(N)C(=O)OC(C)(C)Cc1ccc(Cl)cc1 (configuration not stated),Potency,[3],inactive
same,Potency,[4],inactive
same,Potency,[5],inactive
same,Potency,[6],inactive
same,Potency,[1],inactive
same,Potency,[2],inactive
Oc1cc2c(cc1O)CN(C(=S)NCCc1ccc(Cl)cc1)CCC2,Potency,[1],2.24 µM (active)
N.N.N.N.N.N.N.N.N.N.N.N.N.N.O.O.[Ru+4].[Ru+5].[Ru+5],Potency,[1],inactive
NCCNC(=O)c1ncsc1-c1cccc(F)c1,Potency,[1],inactive
same,Potency,[2],inactive
Nc1nc(Nc2ccccc2)nc2c1ncn2[C@@H]1O[C@H](CO)[C@@H](O)[C@H]1O,Potency,[1],inactive
same,Potency,[2],inactive
O=C1CN(/N=C/c2ccc(-c3ccc([N+](=O)[O-])cc3)o2)C(=O)N1,Potency,[3],inactive
same,Potency,[4],inactive
same,Potency,[5],inactive
same,Potency,[6],inactive
N=C(N)N,Potency,[3],inactive
NC(=O)C1=CN(C2OC(COP(=O)(O)OP(=O)(O)OC[C@H]3O[C@@H](n4cnc5c(N)ncnc54)[C@H](OP(=O)(O)O)[C@@H]3O)C(O)C2O)C=CC1 (some centres not stated),Potency,[1],inactive
same,Potency,[2],inactive
O=C(CCN1CCN(CCO)CC1)N1c2ccccc2Sc2ccc(C(F)(F)F)cc21,Potency,[3],inactive
same,Potency,[4],inactive
same,Potency,[6],inactive
COC(=O)C1=C(C)NC(C)=C(C(=O)OCC(C)C)C1c1ccccc1[N+](=O)[O-] (configuration not stated),Potency,[5],32.2 µM (active)
same,Potency,[6],inactive
CNC(=O)[C@H]1O[C@@H](n2cnc3c(NCc4ccc(N)cc4)ncnc32)[C@H](O)[C@@H]1O,Potency,[1],inactive
same,Potency,[2],inactive
CCCCC#Cc1nc(NC)c2ncn([C@@H]3O[C@H](CO)[C@@H](O)[C@H]3O)c2n1,Potency,[1],inactive
same,Potency,[2],inactive
COc1cccc(C(=O)NCCN2CCN(c3ccc(Cl)cc3)CC2)c1,Potency,[1],inactive
same,Potency,[2],inactive
CCCC1(C)C(C#N)(C#N)C1(C#N)C#N,Potency,[1],inactive
same,Potency,[2],inactive
CCCCN1CCC(n2c(=O)[nH]c3ccccc32)CC1,Potency,[1],inactive
same,Potency,[2],inactive
O=C(O)CC1CC(c2ccccc2)=NO1 (configuration not stated),Potency,[1],inactive
same,Potency,[2],inactive
Nc1ncnc2c1c(I)cn2[C@@H]1C[C@H](N)[C@@H](O)[C@H]1O,Potency,[1],inactive
same,Potency,[2],inactive
CO/N=C(\C(=O)N[C@@H]1C(=O)N2C(C(=O)O)=C(COC(C)=O)CS[C@H]12)c1csc(N)n1,Potency,[1],inactive
same,Potency,[2],inactive
C=CC(=O)c1ccc(CCCCCC)cc1,Potency,[1],inactive
same,Potency,[2],inactive
CSc1nc(N)c2ncn([C@@H]3O[C@H](COP(=O)(O)OP(=O)(O)OP(=O)(O)O)[C@@H](O)[C@H]3O)c2n1,Potency,[1],inactive
same,Potency,[2],inactive
COc1ccc2c(c1)CCC1C2CC[C@@]2(C)C1CC[C@@H]2NCCCCCCN1C(=O)CCC1=O (some centres not stated),Potency,[1],inactive
same,Potency,[2],inactive
Nc1nc(SCc2ccc([N+](=O)[O-])cc2)c2ncn([C@@H]3O[C@H](CO)[C@@H](O)[C@H]3O)c2n1,Potency,[1],inactive
same,Potency,[2],inactive
C[N+]1(C)C2CC(OC(=O)[C@H](CO)c3ccccc3)CC1C1OC12 (some centres not stated),Potency,[1],inactive
same,Potency,[2],inactive
